From PubChem BioAssay
HEK293 tox – kills HEK 293 cells; HEK 293 viability, ATP luminescence (CellTiter-Glo), 48-72 h; Potency, µM (titrated, usually from 115 µM), most hits filed as inhibitors; actives 6.6% (n = 94,000); further: nearly all actives have a fitted effect of over 60% in size
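qHTS cytotoxicity; HEK 293, 250 cells/well; compound pinned; 48 or 72 hr, 37 degree Celsius, 5% CO2, 95% humidity; CellTiter-Glo, 10 min RT; luminescence (ATP).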
hNpr1 antagonist – antagonists of human natriuretic peptide receptor Npr1; AID 1347048; Potency, µM (top dose mostly 46.3 µM), usual class: inhibitors; HEK293 hNpr1 GloSensor cGMP, ANP-stimulated luminescence; actives 1.6% (n = 76,000); calls by dose curve; further: nearly all actives have a fitted effect of over 60% in size
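HEK293 cells stably expressing human Npr1 and cGMP GloSensor pGS-40F, loaded 2 h with 2% GloSensor reagent, given compound 30 min at room temperature. Luminescence read before and 20 min after 0.1 nM hNppA.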
3T3 cytotox – NIH 3T3 cell cytotoxicity; NIH 3T3 viability, CellTiter-Glo ATP luminescence, 48-72 h; Potency, µM (series often up to 96.7 µM), most hits filed as inhibitors; actives 4.3% (n = 94,000); AID 1345082; further: nearly all actives have a fitted effect of over 55% in size
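Mouse fibroblast NIH 3T3 cells, 400 per well, received compound via pintool and were incubated for 48 or 72 hr prior to CellTiter-Glo ATP luminescence measurement.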
Luciferase inh – inhibitors of firefly (Photinus pyralis) luciferase. purified P. pyralis luciferase, luminescence, biochemical. AID 1347043. P08659. actives 2.5% (n = 76,000). Potency, µM (series often up to 115 µM), actives largely listed as inhibitors; further: nearly all actives have a fitted effect of over 65% in size
Target sequence (P08659 whole entry, looked up): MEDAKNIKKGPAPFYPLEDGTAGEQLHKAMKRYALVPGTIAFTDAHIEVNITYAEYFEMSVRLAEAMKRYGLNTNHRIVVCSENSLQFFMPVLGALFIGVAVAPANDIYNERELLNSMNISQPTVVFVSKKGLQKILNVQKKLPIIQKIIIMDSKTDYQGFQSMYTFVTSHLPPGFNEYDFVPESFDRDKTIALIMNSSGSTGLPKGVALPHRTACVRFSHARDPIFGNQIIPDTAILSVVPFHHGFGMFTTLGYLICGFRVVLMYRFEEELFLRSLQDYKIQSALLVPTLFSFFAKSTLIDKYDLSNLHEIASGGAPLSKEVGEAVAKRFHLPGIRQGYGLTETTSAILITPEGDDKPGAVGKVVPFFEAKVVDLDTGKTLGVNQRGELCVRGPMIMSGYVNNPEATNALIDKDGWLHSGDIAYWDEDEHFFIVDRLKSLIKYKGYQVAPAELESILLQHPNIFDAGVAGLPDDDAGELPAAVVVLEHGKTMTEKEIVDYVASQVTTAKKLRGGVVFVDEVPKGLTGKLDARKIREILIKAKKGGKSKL
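Cell-free enzyme assay, 10nM P. pyralis luciferase, luciferin and ATP each at 10uM. Inhibition profiled over a 6-point titration, read as luminescence.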
A number is an active result; – = inactive; ? = inconclusive; · = no result given. Most compounds without a hit are left out; they make up all but 11% or so of the library. Unless noted, the call rests on the fitted dose curve; in most records, active means well fitted curve in the direction sought with a large enough effect; inconclusive means small, poorly fitted or top-dose-only effect, or another doubt; inactive means no such curve, though single readings can be large; an effect the other way counts as inactive or inconclusive.

SMILES	HEK293 tox	hNpr1 antagonist	3T3 cytotox	Luciferase inh
COc1ccc(C2Cn3nnc(C(=O)N4CCN(C(=O)c5ccccc5Cl)CC4)c3CO2)cc1 (centres undefined)	?	?	?	–
O=C(NCCc1ccccc1)c1nc2sccn2c1-c1ccncc1	–	·	–	·
COc1ccc(Nc2ccnc(N3CCN(C(=O)c4ccc(OC)cc4)CC3)n2)cc1	25.1µM	·	25.1µM	·
O=C(NCCc1ccccc1F)c1nc2sccn2c1-c1ccc(C(F)(F)F)cc1	25.1µM	·	28.2µM	·
Cc1ccc(C(=O)N2CCC(Cc3nc(-c4cnccn4)no3)CC2)cc1C	–	–	?	–
Cc1ccccc1Oc1ncccc1CNCc1cccc(O)c1	?	–	–	–
CCN(CC)C(=O)C[C@@H]1CCNC[C@@H]1Cc1cc(-c2ccccn2)on1	–	–	–	–
O=C(Nc1cccc(C(F)(F)F)c1)N[C@H]1CO[C@H]2[C@@H]1OC[C@H]2OC(=O)Nc1ccccc1	?	–	?	–
CC(C)(CC(=O)O)CC(=O)N1CCN2C(=O)c3cc(-c4ccc(Cl)cc4)ccc3NC(=O)[C@H]2C1	–	–	–	–
CCN1C(=O)C2CC3(CCN(Cc4ccc5[nH]ccc5c4)CC3)CN2C1=O (centres undefined)	–	–	–	–
O=C(NC1CC1)c1nc(-c2cccnc2)c2ccccn12	–	·	45µM	·
COc1ccc(C2=NOC3(CCN([S+](=O)([O-])c4ccccc4)C3)C2)cc1 (centres undefined)	44.7µM	–	?	?
O=C(c1ccc(C(F)(F)F)cc1)N1CCC2(CC1)COc1ccccc1NC2=O	79µM	–	?	–
Cc1ccc2oc([C@H]3CCN(S(=O)(=O)c4ccc(F)cc4)C3)nc2c1	?	?	?	–
COC(=O)[C@@H]1Cc2c([nH]c3ccccc23)[C@H]2C[C@H](N3CCCCC3)C[C@@H](c3ccccc3F)N21	?	–	28µM	–
Cc1ccccc1-c1noc(-c2nc(-c3ccncc3)no2)n1	–	–	–	–
Cc1noc(C)c1-c1cnc2[nH]cc(CC(N)=O)c2c1	?	–	10µM	–
COC(=O)[C@@H]1Cc2c([nH]c3ccccc23)[C@H]2C[C@@H](NCCO)C[C@@H](c3ccc(F)cc3)N21	28.2µM	–	28.2µM	–
CSc1ccc(NC(=O)c2cc3c(N4CCSCC4)nc(C)cn3n2)cc1	?	–	?	–
Cc1ccc(CNC(=O)CCC2CCCN(S(=O)(=O)c3ccc(F)cc3)C2)cc1 (centres undefined)	?	–	–	?
Cc1nc2cccnc2n1CC1CCCN(S(=O)(=O)c2cccc(Br)c2)C1 (centres undefined)	45µM	?	?	–
Cc1noc2c(-c3cccc(CO)c3)cc(-c3cccs3)nc12	100µM	–	44.7µM	–
Cc1nn(-c2ccccc2)c2c1C(C(C)C)N(C1CCN([S+](=O)([O-])c3c(C)noc3C)C1)C2=O (centres undefined)	?	·	–	·
CCn1cc(-c2cc3c(cn2)CN(Cc2cccnc2)CCN3)cn1	?	–	–	63µM
O=C(NC1CC1)C1(CCO)CCN(Cc2ccccc2)C1 (centres undefined)	–	·	–	·
SMILES	HEK293 tox	hNpr1 antagonist	3T3 cytotox	Luciferase inh
C#CCNC(=O)c1cc(-c2ccc(Cl)cc2)nc2c1cnn2C	89.1µM	·	?	·
Cc1nn2c(c1-c1ccccc1C(C)C)N(Cc1ccc(C(=O)O)cc1)CCC2	?	–	7.1µM	–
O=C(NCC(F)(F)F)C1CCCCN1Cc1ccc(-c2ccsc2)cc1 (centres undefined)	?	·	–	·
COc1ccccc1-c1cn2c(n1)CO[C@@H](CNC(=O)c1ccc(F)cc1)C2	?	–	?	–
O=C1Nc2ccccc2CC12CCN2Cc1cccc2ccccc12 (centres undefined)	?	–	89µM	–
COc1cccc(C(=O)N2CCC3(CC2)CC(c2cccc(C(F)(F)F)c2)=NO3)c1	44.7µM	·	?	·
Cc1ccc(C(=O)NC2CCCN(c3cc(-c4ccccc4)[nH]n3)C2)cc1F (centres undefined)	?	–	?	–
COCCC(=O)NC[C@@H]1C=C(C)[C@H](CC(=O)N(C)Cc2cccnc2)C[C@H]1C(C)C	–	–	–	56µM
CCC(=O)NCC1c2cc(OC)c(OC)cc2CCN1C(=O)NC(C)(C)C (centres undefined)	–	–	–	–
COc1ccc(OCC2CC3(CCCCC3)CN2S(=O)(=O)c2c(C)noc2C)cc1 (centres undefined)	28.2µM	·	–	·
Cn1ncc2c(C(=O)NC3CCCC3)cc(-c3ccc(Cl)nc3)nc21	–	·	–	·
COC(=O)N1CCCC(C(=O)N2CCC(c3nc4ncccc4[nH]3)CC2)C1 (centres undefined)	–	·	–	·
COc1ccc([C@H]2C[C@@H](O)[C@@H](O)[C@@H]2NC(=O)c2nc3ccccc3s2)cc1	?	–	–	45µM
O=C(c1ccc(Cl)cc1)N1CCC(N2CCCOC2=O)CC1	–	·	–	·
O=C(c1ccc(Cl)cc1)N1CCC(Cc2nc(-c3cnccn3)no2)CC1	?	?	25.1µM	–
O=C(NCCN1CCOCC1)c1ccc2oc(-c3ccncc3)nc2c1	–	·	–	·
Cc1nn(-c2ccccc2)c2c1C(C(C)C)N(C1CCCN(C(=O)c3ccc(F)cc3)C1)C2=O (centres undefined)	28µM	·	?	·
CN1CC(=O)N(C2CCCCC2)Cc2c1ncnc2N1CCN(c2ncccn2)CC1	45µM	·	45µM	·
CCNC(=O)C(C)(C)Oc1nn(Cc2cccc(Cl)c2)c2ccccc12	?	–	?	–
COc1ccc(-c2cn3cc(C(=O)NCC4CC4)nc3s2)cc1	63µM	·	50µM	·
COc1cncc(-c2nc(-c3c(C)noc3C)cc3c2cc(C)n3CCN(C)C)c1	89.1µM	–	22.4µM	–
CCN1CCN(C(=O)c2ccc3oc(-c4ccncc4Cl)nc3c2)CC1	–	·	–	·
CCC1Oc2ccc(NC(=O)Cc3ccc(F)cc3)cc2CN(Cc2ccccc2F)C1=O (centres undefined)	44.7µM	–	?	–
COc1ccc2nc([C@H]3CCN(C(=O)c4ccccc4)C3)[nH]c2c1	–	–	–	–
COc1ccccc1CN1CCC2(CC1)COCCN2C(=O)OCc1ccccc1	?	–	?	–
O=C([C@@H]1C[C@H](F)CN1C(=O)Nc1cccc(Cl)c1)N1CCCCC1	–	–	–	–
CN1C[C@H](C(=O)N2CCN(c3ccccn3)CC2)C[C@H]1c1cccc(C(F)(F)F)c1	89.1µM	–	?	–
